Screens: PubChem BioAssay, National Center for Advancing Translational Sciences (NCATS)
The list is not random: actives were taken first. Their share in the collection is about 11%.
CBFb RUNX1 block: qHTS Assay for Compounds Blocking the Interaction Between CBF-beta and RUNX1 for the Treatment of Acute Myeloid Leukemia; Runt-related transcription factor 1 (Homo sapiens) + Core-binding factor subunit beta …; AlphaScreen CBFb-His/RUNX1-biotin binding, biochemical; Potency, µM (doses to about 59.8 µM), without a hit: at the highest dose activity, negative = inhibition, usual class: inhibitors; 230,000 tested, under 10 active; also: % of control where 0% means no effect
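Proteins preincubated together for 20 min at RT before compound addition; 15 min later, nickel and streptavidin beads were added and left 90 min prior to AlphaScreen measurement.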
HTT ATP protect: qHTS Multiplex Assay to Identify Dual Action Probes in a Cell Model of Huntington: Cytoprotection (ATP) | PC12 HTT-Q103 induced, cytoprotection, ATP luminescence, 40 h | Potency, µM (doses to about 56.4 µM), inactives show cytoprotection (ATP increase), actives largely listed as activators | hit rate 0.14% among 230,000; also: potency is read from the fitted curve at half-maximal effect; % of control where 0% means no effect; nearly all actives have a fitted effect of over 45% in size
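Rat PC12, Q103 Htt exon1-GFP fusion, ecdysone promoter; tebufenozide inducer 100 nM final; compound titration; qHTS, 1500 cells/well; ATPlite luminescent read.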
PNC inhibitor: High Content Assay for Compounds that inhibit the Assembly of the Perinucleolar Compartment; hit rate 3.1% among 140,000; PC3M PTB-GFP, PNC prevalence imaging, 16 h; stronger effect = lower value; activity change (PNC), negative = inhibition, % at 10 µM;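 active = readout at or below -70, meaning at least 70% loss of cells showing the perinucleolar compartment, a nuclear body marking cancer cells; inconclusive = readout between -30 and a set limit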;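 also: plate controls were DMSO wells for no effect and camptothecin positive control wells for full effect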
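PC3M cells stably expressing PTB-GFP, 750–1000 cells/well, treated 16 h at 37 °C with compound (23 nl of library stock), in duplicate. After paraformaldehyde fixation and Hoechst stain, imaged at 20x; PNC prevalence scored by image analysis.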
HPGD block: qHTS Assay for Inhibitors of HPGD (15-Hydroxyprostaglandin Dehydrogenase). 15-hydroxyprostaglandin dehydrogenase [NAD(+)] (Homo sapiens), P15428. purified HPGD, NADH fluorescence kinetic, PGE2 substrate. Potency, µM, for inactives: at the highest dose activity change, negative = inhibition, usual class: inhibitors. hit rate 4.3% among 150,000. AID 894, 2007; active = well fitted inhibition curve with a large enough effect, not every such curve was filed as active; inconclusive = small, poorly fitted or top-dose-only effect, or another doubt; inactive = no such curve, though single readings can be large or run the other way; also: potency is read from the fitted curve at half-maximal effect; % is scaled to controls: 0 for no effect and ±100 for the full control effect
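20 nM HPGD preincubated 15 min at room temperature with compound in 50 mM Tris-HCl pH 8, 0.01% Tween 20. Started with 1 mM NAD+ and 30 uM prostaglandin E2; NADH fluorescence (360/450 nm) read 5 times over 30-s intervals, last minus first.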
HTT aggregate: qHTS Multiplex Assay to Identify Dual Action Probes in a Cell Model of Huntington: Aggregate Formation (GFP) | PC12 HttQ103-GFP aggregates, Acumen cytometry, 40 h | Potency, µM (doses to about 46.1 µM), for the others: at the highest dose activity change, negative = inhibition, most hits filed as inhibitors | hit rate 1.1% among 220,000 | AID 1688, 2009; also: potency is read from the fitted curve at half-maximal effect; % is scaled to controls: 0 for no effect and ±100 for the full control effect; nearly all actives have a fitted effect of over 60% in size
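Aggregates are detected as GFP objects 1–25 µm with signal 6 STDEV over background in lysates of induced PC12 cells. These carry Huntingtin exon 1 with 103 glutamines fused to GFP under an ecdysone promoter; compounds titrated.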
ALDH1A1 inh: qHTS Assay for Inhibitors of Aldehyde Dehydrogenase 1 (ALDH1A1). Purified ALDH1A1, NADH fluorescence, propionaldehyde substrate. AID 1030, 2008. hit rate 7.3% among 220,000. Potency, µM (top dose mostly 75.3 µM), for the others: at the highest dose activity, negative = inhibition, actives largely listed as inhibitors. Aldehyde dehydrogenase 1A1 (Homo sapiens), P00352; active = well fitted inhibition curve with a large enough effect, not every such curve was filed as active; inconclusive = small, poorly fitted or top-dose-only effect, or another doubt; inactive = no such curve, though single readings can be large or run the other way;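 also: potency is read from the fitted curve at half-maximal effect; plate controls were no enzyme wells and a reference inhibitor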
Target sequence (P00352 whole entry, looked up): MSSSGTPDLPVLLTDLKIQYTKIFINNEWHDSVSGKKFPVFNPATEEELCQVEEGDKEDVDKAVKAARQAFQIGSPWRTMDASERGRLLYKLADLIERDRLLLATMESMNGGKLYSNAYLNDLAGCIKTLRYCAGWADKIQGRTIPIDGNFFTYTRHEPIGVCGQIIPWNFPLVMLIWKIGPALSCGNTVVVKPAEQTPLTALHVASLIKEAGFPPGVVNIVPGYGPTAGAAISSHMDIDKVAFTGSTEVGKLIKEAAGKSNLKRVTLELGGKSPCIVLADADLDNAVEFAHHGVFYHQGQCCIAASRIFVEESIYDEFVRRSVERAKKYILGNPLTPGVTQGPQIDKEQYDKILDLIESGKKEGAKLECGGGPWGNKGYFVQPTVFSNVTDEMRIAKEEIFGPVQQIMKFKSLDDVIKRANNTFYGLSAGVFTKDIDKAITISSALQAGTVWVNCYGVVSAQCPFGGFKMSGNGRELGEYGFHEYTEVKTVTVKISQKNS
An asterisk follows results filed as active; [ ] = remark or other dose. Unless noted, calls follow the shape of the dose curve; as a rule, active = well fitted curve in the direction sought with a large enough effect; inconclusive = small, poorly fitted or top-dose-only effect, or another doubt; inactive = no such curve, though single readings can be large; an effect the other way counts as inactive or inconclusive.

Screening CO[C@H]1COC(=O)C/C=C\[C@H](C)[C@@H](OC)COC(=O)[C@@H](C)COC(=O)C/C=C\[C@@H]1C returned CBFb RUNX1 block 4%[13.1 µM], HTT ATP protect -1%[10 µM] and ALDH1A1 inh -6%[13.5 µM].
For CC(C)(C)c1ccc(-c2nnc(SCCC#N)n2C2CCCC2)cc1 the results were CBFb RUNX1 block 11%, HTT ATP protect 26%[1.9 µM], PNC inhibitor -2, HPGD block -10%, HTT aggregate 11µM* and ALDH1A1 inh -2%.
`Cc1cccc(C)c1NC(=O)C[N+](C)(C)C` gave CBFb RUNX1 block 8%, HTT ATP protect -9%, HPGD block 2% and ALDH1A1 inh -2%.
Screening CN(CC(=O)NCCc1ccc(Cl)cc1)S(=O)(=O)c1ccc2c(c1)c(=O)n(C)c(=O)n2C returned CBFb RUNX1 block 2%, HTT ATP protect -66%, PNC inhibitor 10, HPGD block -12%, HTT aggregate -6% and ALDH1A1 inh -2%.
Screening COc1ccc(-c2ccc(S(=O)(=O)NCC3CCCO3)cc2)cc1 (stereo not drawn) returned CBFb RUNX1 block -12%, PNC inhibitor 5, HPGD block inconclusive, HTT aggregate 2% and ALDH1A1 inh inconclusive.
CCN(CC)C1CC(=O)N(c2cccc(C)c2)C1=O (stereo not drawn) was read as CBFb RUNX1 block 0%, HTT ATP protect 13%[10 µM], PNC inhibitor 12, HPGD block -28%, HTT aggregate inconclusive and ALDH1A1 inh 3.5µM*.
Cc1nc2ccccc2c(=O)n1CCCN1CCOCC1 was read as CBFb RUNX1 block 5%, HTT ATP protect -6%[10 µM] and HTT aggregate -7%[9.22 µM].
N[C@@H](CCS(=O)O)C(=O)O was read as CBFb RUNX1 block 14%, HTT ATP protect -41% and ALDH1A1 inh 5%.
O=C(O)c1cc([N+](=O)[O-])c(NCCC2=CCCCC2)c([N+](=O)[O-])c1 was read as CBFb RUNX1 block -1%, HTT ATP protect -17%, HTT aggregate -5% and ALDH1A1 inh 10µM*.
For CCCC/C=C/C(NC(=O)c1ccco1)c1ccccc1 (stereo not drawn) the results were CBFb RUNX1 block -24%, HTT ATP protect -80%, HPGD block -30% and ALDH1A1 inh 3.5µM*.
COC(=O)C(C(=O)OC)C1O[C@@]23COCCC2(C)C3c2ccccc21 (stereo partly drawn) was read as CBFb RUNX1 block 8%[13.1 µM], HTT ATP protect -11%[10 µM] and ALDH1A1 inh -5%[13.5 µM].
`O=c1[nH]c(C2CCCN(S(=O)(=O)c3ccccc3)C2)nc2c1nnn2Cc1ccccc1F` (stereo not drawn) gave CBFb RUNX1 block 9%, HTT ATP protect 8%[10 µM], PNC inhibitor -23, HPGD block 13µM*, HTT aggregate 6% and ALDH1A1 inh inconclusive.
Screening CCn1cc(C(=O)NC2CCc3ccccc32)c(=O)c2ccc(C)nc21 (stereo not drawn) returned CBFb RUNX1 block 11%, HTT ATP protect -7%[10 µM], PNC inhibitor 28, HPGD block -14%, HTT aggregate -18% and ALDH1A1 inh inconclusive.
O=C(NC(NNc1ccc([N+](=O)[O-])cc1)(C(F)(F)F)C(F)(F)F)c1ccc(F)cc1 was read as CBFb RUNX1 block 2%, HTT ATP protect 10%[10 µM], PNC inhibitor -20, HPGD block 32µM*, HTT aggregate -27% and ALDH1A1 inh inconclusive.
For N[C@@H]1[C@@H]2[C@@H]3C[C@H]4N(CC[C@@]14C(=O)C(=O)O)CC3=CCO[C@@H]2CC(=O)O the results were HTT ATP protect 18%[10 µM], HPGD block 0% and ALDH1A1 inh 1%[13.5 µM].
COC(=O)c1ccc(C)c(NS(=O)(=O)c2ccc(C)c([N+](=O)[O-])c2)c1 was read as CBFb RUNX1 block -2%, HTT ATP protect -1%, PNC inhibitor 13, HPGD block -13%, HTT aggregate 18% and ALDH1A1 inh inconclusive.
`Cc1cc(C)c2cc(CN(CCO)Cc3nnnn3Cc3ccc(F)cc3)c(=O)[nH]c2c1` gave CBFb RUNX1 block 7%, HTT ATP protect -12%[10 µM], PNC inhibitor -18, HPGD block 3%, HTT aggregate -9% and ALDH1A1 inh 13µM*.
Screening CCOC(=O)N1CCC(NC(=O)C(Cc2ccccc2)NC(=O)C2CCCCC2)CC1 (stereo not drawn) returned CBFb RUNX1 block 5%, HTT ATP protect 2%, PNC inhibitor inconclusive, HPGD block -12%, HTT aggregate -2% and ALDH1A1 inh -8%.
`C/C(N)=C(/C#N)C(=O)CSc1nc2scc(-c3ccccc3)c2c(=O)n1C` gave CBFb RUNX1 block 2%, HTT ATP protect 5%[10 µM], HTT aggregate inconclusive and ALDH1A1 inh 5.6µM*.
`CC(=Nc1cc(C(=O)c2ccccc2)ccc1N)C1=C(O)CC(C)(C)CC1=O` gave CBFb RUNX1 block -8%, HTT ATP protect -60%, HTT aggregate -21% and ALDH1A1 inh 7.9µM*.
c1ccc(C[n+]2cccc3c4ccccc4ccc32)cc1 was read as CBFb RUNX1 block -1%, HTT ATP protect -65%, PNC inhibitor 30, HPGD block inconclusive, HTT aggregate 28µM* and ALDH1A1 inh inconclusive.
For Cn1c(CSCCOc2ccccc2)n[nH]c1=S the results were CBFb RUNX1 block 10%, HTT ATP protect -1%[10 µM], HTT aggregate -4%[9.22 µM] and ALDH1A1 inh -8%.
`Cn1ncc(Cl)c1C(=O)NC(=S)Nc1sc2c(c1C#N)CCCCC2` gave CBFb RUNX1 block -1%, HTT ATP protect 15%, PNC inhibitor 85, HPGD block 25µM*, HTT aggregate 5% and ALDH1A1 inh inconclusive.
`COc1ccccc1NC(=O)CSC(N)=O` gave CBFb RUNX1 block 1%, HTT ATP protect 1%, PNC inhibitor 21, HPGD block -4%, HTT aggregate 6% and ALDH1A1 inh 1.6µM*.
For COC(=O)c1sccc1NC(=O)NC1CCCCC1 the results were CBFb RUNX1 block 0%, HTT ATP protect -32%, HTT aggregate -14% and ALDH1A1 inh -6%.
